In PubChem BioAssay (NCATS):
Records with an inconclusive call do not appear. Active and inactive are the calls of the source. Calls come from the whole dose curve; as a rule, active = well fitted inhibition curve with a large enough effect; inconclusive = small, poorly fitted or top-dose-only effect; inactive = flat fitted curve, though single readings scatter.

What was measured:
JCK = assay: qHTS profiling for inhibitors of Plasmodium falciparum proliferation (AID 504749); note: potency is the fitted concentration of half-maximal effect; details: P. falciparum in erythrocytes, SYBR Green DNA, 72 h; series mostly up to 28.7 µM
In short: (§1)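 Parasite proliferation within erythrocytes, 72 h exposure. Endpoint: SYBR Green I fluorescence after overnight lysis at room temperature. Controls: 0.29 uM artemisinin, DMSO.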

N140 = assay: as above; details: P. falciparum in erythrocytes, SYBR Green DNA, 72 h; series mostly up to 28.7 µM
In short: as §1

P94_40 = assay: as above; details: P. falciparum in erythrocytes, SYBR Green DNA, 72 h; series mostly up to 28.7 µM
In short: as §1

PAD = assay: as above; details: P. falciparum in erythrocytes, SYBR Green DNA, 72 h; series mostly up to 28.7 µM
In short: as §1

PC15 = assay: as above; details: P. falciparum in erythrocytes, SYBR Green DNA, 72 h; series mostly up to 28.7 µM
In short: as §1

PC49 = assay: as above; details: P. falciparum in erythrocytes, SYBR Green DNA, 72 h; series mostly up to 28.7 µM
In short: as §1

SC27B = assay: as above; details: P. falciparum in erythrocytes, SYBR Green DNA, 72 h; series mostly up to 28.7 µM
In short: as §1

TAB109 = assay: as above; details: P. falciparum in erythrocytes, SYBR Green DNA, 72 h; series mostly up to 28.7 µM
In short: as §1

CRL-7250 = normal cell line; assay: Cytotoxic Profiling of Annotated Libraries Using Quantitative High-Throughput Screening (AID 1296008); details: Five cell lines viability, CellTiter-Glo ATP luminescence, 48-72 h; hits give low values; for max response: % is set by controls: 0 for no effect and ±100 for the full control effect
In short: (§2)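 Compounds were pin-transferred onto cells and incubated 48 or 72 hr at 37 degree Celsius, 95% humidity. CellTiter-Glo was added, plates sat 10 min at room temperature, then ATP-coupled luminescence was imaged as the viability read-out.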

HEK293 = assay: as above; details: Five cell lines viability, CellTiter-Glo ATP luminescence, 48-72 h; hits give low values
In short: as §2

HaCat [1] = assay: as above; details: Five cell lines viability, CellTiter-Glo ATP luminescence, 48-72 h; hits give low values
In short: as §2

KB-3-1 = assay: as above; details: Five cell lines viability, CellTiter-Glo ATP luminescence, 48-72 h, hits give low values
In short: as §2

NIH3T3 = assay: as above; details: Five cell lines viability, CellTiter-Glo ATP luminescence, 48-72 h; hits give low values
In short: as §2

HEK293T = assay: qHTS assay to identify novel small-molecules to repurpose for Merkel cell carcinoma treatment (AID 1296009); details: MCC and control cell lines, CellTiter-Glo viability, 72 h; at 44.8 µM (top of the series) unless noted
In short: (§3)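 qHTS format: cells treated with library compounds in DMSO across 8 (NPC) or 11 (MIPE) concentrations. Readout after 72 hr at 37 degree celsius was CellTiter-Glo luminescence.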

P93_24 = assay: qHTS profiling for inhibitors of Plasmodium falciparum proliferation (AID 504749); note: potency is the fitted concentration of half-maximal effect; details: P. falciparum in erythrocytes, SYBR Green DNA, 72 h; series mostly up to 28.7 µM
In short: as §1

PC26 = assay: as above; details: P. falciparum in erythrocytes, SYBR Green DNA, 72 h; series mostly up to 28.7 µM
In short: as §1

TAB113 = assay: as above; details: P. falciparum in erythrocytes, SYBR Green DNA, 72 h; series mostly up to 28.7 µM
In short: as §1

TAB165 = assay: as above; details: P. falciparum in erythrocytes, SYBR Green DNA, 72 h; series mostly up to 28.7 µM
In short: as §1

W2 = assay: as above; details: P. falciparum in erythrocytes, SYBR Green DNA, 72 h; series mostly up to 28.7 µM
In short: as §1

HACAT [2] = assay: qHTS assay to identify novel small-molecules to repurpose for Merkel cell carcinoma treatment (AID 1296009); details: MCC and control cell lines, CellTiter-Glo viability, 72 h; at 44.8 µM (top of the series) unless noted
In short: as §3
Note: nearly all actives have a fitted effect of over 60% in size.

NCc1ccc(S(N)(=O)=O)cc1
inactive: Potency (JCK) | Potency (N140) | Potency (P94_40) | Potency (PAD) | Potency (PC15) | Potency (PC49) | Potency (SC27B) | Potency (TAB109) | max response (CRL-7250) -8.65% | outcome (HEK293) | max response (HaCat [1]) -6.18% | max response (KB-3-1) -7.46% | max response (NIH3T3) 1.15% | outcome (HEK293T)

C[C@@H](N)C(=O)O
inactive: Potency (JCK) | Potency (N140) | Potency (P93_24) | Potency (P94_40) | Potency (PAD) | Potency (PC15) | Potency (PC26) | Potency (PC49) | Potency (SC27B) | Potency (TAB109) | Potency (TAB113) | Potency (TAB165) | Potency (W2) | max response (CRL-7250) 0.494% | outcome (HEK293) | max response (HaCat [1]) -6.96% | max response (KB-3-1) -23.1% | max response (NIH3T3) -0.0264% | outcome (HEK293T)

C/C=C1\[C@H]2C=C(C)C[C@]1(N)c1ccc(=O)[nH]c1C2
inactive: max response (CRL-7250) -0.0215% | outcome (HEK293) | max response (HaCat [1]) 4.06% | max response (KB-3-1) -3.64% | max response (NIH3T3) -4.73% | outcome (HEK293T)

COC(=O)N/N=C/c1c[n+]([O-])c2ccccc2[n+]1[O-]
inactive: max response (CRL-7250) 4.42% | outcome (HEK293) | max response (HaCat [1]) -20.3% | max response (KB-3-1) -2.23% | max response (NIH3T3) -11.1% | outcome (HEK293T)

CC(C)=CCC/C(C)=C/CO
inactive: Potency (JCK) | Potency (N140) | Potency (P93_24) | Potency (P94_40) | Potency (PAD) | Potency (PC15) | Potency (PC26) | Potency (PC49) | Potency (SC27B) | Potency (TAB109) | Potency (TAB113) | Potency (TAB165) | Potency (W2) | outcome (CRL-7250) | outcome (HEK293) | max response (HaCat [1]) -2.14% | max response (KB-3-1) 8.27% | max response (NIH3T3) -13.7% | outcome (HEK293T)

Cc1ccccc1N=Nc1ccc(N=Nc2c(O)ccc3ccccc23)c(C)c1
inactive: Potency (JCK) | Potency (N140) | Potency (P93_24) | Potency (P94_40) | Potency (PAD) | Potency (PC15) | Potency (PC26) | Potency (PC49) | Potency (SC27B) | Potency (TAB109) | Potency (TAB113) | Potency (TAB165) | Potency (W2) | max response (CRL-7250) -16.7% | outcome (HEK293) | max response (HaCat [1]) 0.728% | max response (KB-3-1) 9.66% | max response (NIH3T3) 0.522% | outcome (HEK293T)

CC1(C)S[C@@H]2[C@H](NC(=O)C(C(=O)O)c3ccccc3)C(=O)N2[C@H]1C(=O)O (stereo partly drawn)
inactive: max response (CRL-7250) -9.98% | outcome (HEK293) | max response (HaCat [1]) -0.997% | max response (KB-3-1) 3.76% | max response (NIH3T3) -1.06% | outcome (HEK293T)

Cc1cccc(C)c1NC(=O)CC12CCCN1CCC2
inactive: Potency (JCK) | Potency (N140) | Potency (P93_24) | Potency (P94_40) | Potency (PAD) | Potency (PC15) | Potency (PC26) | Potency (PC49) | Potency (SC27B) | Potency (TAB109) | Potency (TAB113) | Potency (TAB165) | max response (CRL-7250) 2.63% | outcome (HEK293) | max response (HaCat [1]) -12.5% | max response (KB-3-1) -0.628% | max response (NIH3T3) -1.1% | outcome (HEK293T)

CCCCCCCCCCC(CO)CCCCCCCC (stereo not drawn)
inactive: Potency (JCK) | Potency (N140) | Potency (P94_40) | Potency (PAD) | Potency (PC15) | Potency (PC26) | Potency (PC49) | Potency (SC27B) | Potency (TAB109) | Potency (TAB113) | Potency (TAB165) | max response (CRL-7250) -6.12% | outcome (HEK293) | max response (HaCat [1]) -2.15% | max response (KB-3-1) 12.2% | max response (NIH3T3) 1.86% | outcome (HEK293T)

CNCc1ccccc1
inactive: Potency (JCK) | Potency (N140) | Potency (P93_24) | Potency (P94_40) | Potency (PAD) | Potency (PC15) | Potency (PC26) | Potency (PC49) | Potency (SC27B) | Potency (TAB109) | Potency (TAB113) | Potency (TAB165) | Potency (W2) | max response (CRL-7250) 4.71% | outcome (HEK293) | max response (HaCat [1]) -18.5% | max response (KB-3-1) -4.93% | max response (NIH3T3) 1.15% | outcome (HEK293T)

CCN1CC(CCN2CCOCC2)C(c2ccccc2)(c2ccccc2)C1=O (stereo not drawn)
inactive: Potency (JCK) | Potency (PAD) | Potency (PC15) | Potency (PC26) | Potency (PC49) | Potency (SC27B) | Potency (TAB113) | Potency (TAB165) | max response (CRL-7250) 2.93% | max response (HEK293) -5.24% | outcome (HaCat [1]) | max response (KB-3-1) -4.5% | max response (NIH3T3) 2.99% | outcome (HACAT [2])
active: Potency (W2) 9.53 µM

Nc1ccc(S(=O)(=O)c2ccc(N)cc2)cc1
inactive: Potency (JCK) | Potency (N140) | Potency (P93_24) | Potency (P94_40) | Potency (PAD) | Potency (PC15) | Potency (PC26) | Potency (PC49) | Potency (SC27B) | Potency (TAB109) | Potency (TAB113) | Potency (TAB165) | Potency (W2) | max response (CRL-7250) 2.75% | outcome (HEK293) | max response (HaCat [1]) 2.48% | max response (KB-3-1) -3.79% | max response (NIH3T3) 3.17% | outcome (HEK293T)

Nc1c2c(nc3c1CCC3)CCCC2
inactive: outcome (CRL-7250) | max response (HEK293) -2.02% | outcome (HaCat [1]) | max response (KB-3-1) -0.45% | max response (NIH3T3) 0.339% | outcome (HACAT [2])
active: Potency (P94_40) 11.2 µM | Potency (TAB165) 11.2 µM

CC(C)C[C@@H](N)C(=O)O
inactive: Potency (JCK) | Potency (N140) | Potency (P93_24) | Potency (P94_40) | Potency (PAD) | Potency (PC15) | Potency (PC26) | Potency (PC49) | Potency (SC27B) | Potency (TAB109) | Potency (TAB113) | Potency (TAB165) | Potency (W2) | max response (CRL-7250) -5.17% | outcome (HEK293) | max response (HaCat [1]) 4.82% | max response (KB-3-1) 12.7% | max response (NIH3T3) 4.91% | outcome (HEK293T) inactive [at 17.4 µM]

CC(C(=O)O)c1ccc2c(c1)Cc1cccnc1O2 (stereo not drawn)
inactive: Potency (JCK) | Potency (N140) | Potency (P93_24) | Potency (P94_40) | Potency (PAD) | Potency (PC15) | Potency (PC26) | Potency (PC49) | Potency (SC27B) | Potency (TAB109) | Potency (TAB113) | Potency (TAB165) | Potency (W2) | max response (CRL-7250) -6.8% | outcome (HEK293) | max response (HaCat [1]) -5.6% | max response (KB-3-1) -7.45% | max response (NIH3T3) -7.1% | outcome (HEK293T)
